The supplement of paper PMC8047044
Where a name gives a salt, the structure may show the parent alone.

These compounds were tested on Neuro-2a (assay: neurite formation score, plate-normalized to DMSO control mean 5.04 (score (0-8 scale)); higher = more or longer neurites). Details: 1 µM.
Description: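 Neuro-2a mouse neuroblastoma cells in PLL-coated 96-well plates were pre-treated for 1 h in DMEM(+) with each kinase inhibitor at 1 µM, then switched to serum-free DMEM(-) with inhibitor to induce neurite outgrowth and fixed about 2-3 h later. Three blinded observers scored neurite formation from 0 (no neurites) to 8 (long neurites on almost all cells).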
`Cn1cc(C2=C(c3ccc(Cl)cc3Cl)C(=O)NC2=O)c2ccccc21` was tested, and the neurite formation score was 4.14.
`CN1CCN(c2ccc(Nc3cc(-c4cccc(-n5ccc6cc(C7CC7)cc(F)c6c5=O)c4CO)cn(C)c3=O)nc2)CC1` was tested, and the neurite formation score was 5.63.
With `CN(C)c1ccc(-c2nc3ncc(Cl)c(N4CCN(CC(=O)Nc5nccs5)CC4)c3[nH]2)cc1` the neurite formation score was 3.8.
Compound `Cc1cnc(Nc2ccc(OCCN3CCCC3)cc2)nc1Nc1cccc(S(=O)(=O)NC(C)(C)C)c1` has a neurite formation score of 4.69.
Work on `O=S(=O)(c1cccc2cnccc12)N1CCCNCC1` [Fasudil (HA-1077) HCl] yielded a neurite formation score of 4.24.
`CCNc1nc(Nc2cc(F)c(C(=O)N3CCOCC3)cc2OC)ncc1C(F)(F)F` showed a neurite formation score of 3.21.
`Cc1cc(Nc2cc(N3CCN(C)CC3)nc(Sc3ccc(NC(=O)C4CC4)cc3)n2)n[nH]1` [VX-680 (MK-0457,Tozasertib)] gave a neurite formation score of 5.02.
Work on `O=C(Nc1ccccc1C(=O)NC1CCCCNC1=O)c1cc2ccccc2s1` (stereo not drawn) yielded a neurite formation score of 3.54.
Compound `N#Cc1c(Oc2ccc(F)c(NC(=O)Cc3cccc(C(F)(F)F)c3)c2)ccc2nc(NC(=O)C3CC3)sc12` has a neurite formation score of 1.9.
Work on `Cc1ccc(NC(=O)c2ccc(CN3CCN(C)CC3)cc2)cc1Nc1nccc(-c2cccnc2)n1` [Imatinib (STI571)] yielded a neurite formation score of 4.54.
With `C=CC(=O)Nc1cc2c(Nc3ccc(F)c(Cl)c3)ncnc2cc1OCCCN1CCOCC1` [Canertinib (CI-1033)] the neurite formation score was 4.57.
In the case of `O=C1NC(=O)/C(=C/c2ccc3nccc(-c4ccncc4)c3c2)S1`, the neurite formation score is reported as 4.14.
`COc1cc(F)c(F)c(Nc2ccc(I)cc2F)c1NS(=O)(=O)C1(C[C@H](O)CO)CC1` [Refametinib] gave a neurite formation score of 4.14.
